Screening data (PubChem BioAssay)
A selection: hits, their analogues and other compounds. The true share with any hit is near 2.3%.
ANO1 activ – TMEM16A chloride channel activators or potentiators, primary screen, cell-based, HTS. HEK293 TMEM16A/YFP-H148Q/I152L, iodide quench fluorescence; stronger effect = lower value. B-score at 10 µM. 340,000 compounds, 0.3% hits;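 active = fluorescence-ratio B-score plate-corrected deviation score at least 3 library SD below zero, with starting fluorescence score within 5 deviations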;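 note: channel opened by trigger with iodide after compound preincubation; score built on the fluorescence ratio of max minus min over baseline; more negative score means more quench and so TMEM16A activation or potentiation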
ANO1 block – TMEM16A chloride channel inhibitors, primary screen, cell-based, HTS; HEK293 TMEM16A/YFP iodide influx fluorescence, ionomycin; normalized B-score (activity score, 25-100; higher = stronger inhibition) at 10 µM; 310,000 compounds, 1.2% hits; AID 588511, 2011;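 active = ratio plate-corrected score three or more library SD toward inhibition, starting fluorescence score within five deviations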;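 note: score derived from kinetic fluorescence span divided by baseline fluorescence per well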
CHT block – inhibitors of human choline transporter CHT | High affinity choline transporter 1 (Homo sapiens), Q9GZV3 | B-score at 10 µM | CHT-expressing cells, membrane potential dye, choline response; stronger effect = lower value | AID 488975, 2010 | 310,000 compounds, 0.86% hits;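 active = B-score over 3 SD under the library average, and starting fluorescence ratio not unusually high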;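 note: choline stimulus applied at its EC90 after an EC20 pre-addition; B-score computed on integrated fluorescence ratio after choline addition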
CHT PAM – CHT positive allosteric modulators, primary screen, cell-based, membrane potential dye, choline EC20; High affinity choline transporter 1 (Homo sapiens), Q9GZV3; CHT-expressing cells; stronger effect = higher value; LV-AA mutant CHT in HEK293 cells; B-score at 10 µM; 310,000 compounds, 0.49% hits;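 active = initial fluorescence not abnormally high and integrated response B-score, plate-corrected, over 3 SD above library mean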
TMEM16A reconf – TMEM16A chloride channel inhibitors, confirmation, cell-based, re-confirmation | shares compounds with ANO1 block | HEK293 TMEM16A/YFP-H148Q, iodide quench fluorescence; ionomycin added to raise cell calcium | 2,300 compounds, 39% hits | AID 652189, 2013 | inhibition, % at 10 µM;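 active = mean duplicate percent inhibition, scaled so buffer wells are 0 and the reference blocker 100, over three buffer SD above buffer mean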
TMEM16A Ca cntr – calcium mobilization in TMEM16A/YFP HEK293 cells, confirmation, counter-screen for TMEM16A inhibitor project; shares compounds with ANO1 block; AID 652231, 2013; calcium response (% of ionomycin), % at 10 µM; Fluo4 calcium mobilization; 2,300 compounds, 2% hits;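 active = duplicate-averaged calcium signal over 20% of the ionomycin maximum, relative to buffer baseline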;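 note: each well's signal is peak minus trough fluorescence divided by its pre-addition baseline; 0% = buffer wells and 100% = ionomycin wells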
YFP-HEK293 quench – iodide YFP quench changes in parental YFP-HEK293, counter-screen for TMEM16A inhibitor project, cell-based. shares compounds with ANO1 block. ionomycin. YFP ratio F(max-min)/F0 at 10 µM. 2,300 tested, under 10 active;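 active = yellow fluorescent protein signal ratio exceeding the buffer control mean by over 5 SD of those controls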;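 note: ratio is mean of duplicate wells from kinetic YFP trace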
ClC-1 inh – ClC-1 chloride channel inhibition, selectivity assay for TMEM16A inhibitor project, cell-based, voltage-dependent ClC-1; shares compounds with ANO1 block; CHO ClC-1-YFP, iodide influx fluorescence quench; iodide control reads 0, buffer control 100; ratio percent, % at 10 µM; 2,300 tested, under 10 active; AID 652236, 2013;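 active = duplicate-mean ratio percent above the mean of iodide-only control wells, which defines zero, plus 5 of their SD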;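 note: higher percent means stronger block of ClC-1 iodide influx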
Target sequence (P35524 whole entry, looked up): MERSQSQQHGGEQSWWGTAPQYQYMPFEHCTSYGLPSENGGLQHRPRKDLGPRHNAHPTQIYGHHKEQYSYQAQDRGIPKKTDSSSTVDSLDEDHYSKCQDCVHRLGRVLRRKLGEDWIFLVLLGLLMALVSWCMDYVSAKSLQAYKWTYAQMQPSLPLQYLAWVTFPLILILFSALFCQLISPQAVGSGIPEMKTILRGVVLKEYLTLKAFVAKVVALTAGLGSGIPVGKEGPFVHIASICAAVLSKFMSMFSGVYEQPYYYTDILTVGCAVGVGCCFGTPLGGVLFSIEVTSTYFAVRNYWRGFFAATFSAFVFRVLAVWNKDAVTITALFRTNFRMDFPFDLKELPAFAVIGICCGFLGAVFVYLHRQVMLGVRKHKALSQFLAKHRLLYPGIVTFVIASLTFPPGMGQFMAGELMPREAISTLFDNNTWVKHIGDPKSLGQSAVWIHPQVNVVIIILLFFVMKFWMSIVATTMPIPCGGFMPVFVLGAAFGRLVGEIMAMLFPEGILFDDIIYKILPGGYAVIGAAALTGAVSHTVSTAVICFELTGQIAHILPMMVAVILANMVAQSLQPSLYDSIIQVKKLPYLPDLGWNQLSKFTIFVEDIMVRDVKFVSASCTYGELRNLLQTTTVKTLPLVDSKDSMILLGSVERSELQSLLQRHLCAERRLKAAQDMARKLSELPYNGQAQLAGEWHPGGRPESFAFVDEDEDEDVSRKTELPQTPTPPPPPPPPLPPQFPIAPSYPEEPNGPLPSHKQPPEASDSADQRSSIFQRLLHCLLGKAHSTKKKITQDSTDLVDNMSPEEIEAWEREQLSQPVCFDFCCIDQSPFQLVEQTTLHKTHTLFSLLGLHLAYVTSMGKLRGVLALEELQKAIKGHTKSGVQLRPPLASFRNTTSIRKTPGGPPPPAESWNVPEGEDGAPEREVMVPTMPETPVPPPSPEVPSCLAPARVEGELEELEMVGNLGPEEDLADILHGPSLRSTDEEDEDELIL
Starred values were filed as active, the others as inactive; i = inactive; . = no result shown; ! = a repeat was not active.

SMILES | ANO1 activ | ANO1 block | CHT block | CHT PAM | TMEM16A reconf | TMEM16A Ca cntr | YFP-HEK293 quench | ClC-1 inh
Nc1c(C(=O)N/N=C/c2cccnc2)oc2nc(-c3ccccc3)cc(-c3ccco3)c12 | i | i | i | i | i | i | -1.12 | 1.0
CCOc1ccc(S(=O)(=O)NCCC(=O)NCc2cccnc2)cc1 | i | i | i | i | . | . | . | .
CCc1c(C(=O)Nc2ccc(OC)cc2)[nH]c(C)c1C(C)=O | i | 25* | i | i | i | i | -0.957 | -7.5
CCOC(=O)c1ccccc1NC(=O)CSc1nnnn1C1CCCCC1 | i | 100* | i | i | i | i | -0.961 | -2.0
Cc1ccc(C(=O)NC2CCC(C)CC2)o1 (stereo unspecified) | i | i | i | i | . | . | . | .
COCCN(Cc1cn[nH]c1-c1ccc2cc(OC)ccc2c1)C(C)C | i | i | i | i | . | . | . | .
Cc1cc(C)c(S(=O)(=O)c2ccccc2C)c(SCC(C)C)n1 | i | 100* | i | i | i | i | -1.29 | -5.5
COCCN(C(=O)CCC(=O)Nc1nccs1)C(C(=O)NC(C)(C)C)c1ccc(F)cc1 (stereo unspecified) | i | 100* | i | i | i | i | -1.1 | 0.5
CCC1CCCCN1C(=O)CSc1n[nH]c(N)n1 (stereo unspecified) | i | . | . | . | . | . | . | .
CCOC(=O)c1sc2nc(C)nc(NCc3ccc(F)cc3)c2c1C | i | 100* | i | i | i | i | -1.12 | -13.0
CC(=O)Nc1ccc(-c2csc(NC(=O)Cc3cccc(F)c3)n2)cc1 | i | i | i | i | . | . | . | .
CC1CCCN(C(=O)Cc2cn(Cc3cccc(Cl)c3)c3ccccc23)C1 (stereo unspecified) | i | 100* | i | i | 24.0%* | i | -1.11 | -14.5
Nc1[nH]c2cc([N+](=O)[O-])ccc2c1-c1ccccn1 | i | i | i | i | 21.0%* | i | -0.673 | 13.0
CC12CC(c3ccccc3O1)N(C(=O)c1ccco1)C(=S)N2c1ccc(F)cc1 (stereo unspecified) | i | i | i | i | i | i | -1.23 | 3.5
Cc1cc(F)ccc1S(=O)(=O)Nc1ccccc1C(=O)Nc1ccccc1N1CCOCC1 | i | 25* | i | i | i | i | -1.15 | -16.0
CCCOc1ccccc1C1CC(=O)Nc2cc3c(cc21)OCCO3 (stereo unspecified) | i | 100* | i | i | 25.5%* | i | -0.882 | -17.0
CCN(CC(=O)NCc1cccs1)C(=O)c1cc(Br)ccc1O | i | . | . | . | . | . | . | .
Cc1ccc(C(C)C)c(Oc2nnnn2-c2ccccc2)c1 | i | 25* | i | i | 26.0%* | i | -0.896 | -7.5
CC(=O)c1cccc(S(=O)(=O)N2CCCC(c3nc4c(nnn4Cc4ccccc4Cl)c(=O)[nH]3)C2)c1 (stereo unspecified) | i | . | . | . | . | . | . | .
N#CC1(Cc2ccccc2)c2ccccc2C=CN1C(=O)c1ccccc1 (stereo unspecified) | i | 100* | i | i | i | i | -1.22 | -12.0
COc1ccc(N=Cc2cc(Cl)ccc2O)cc1Cl | i | i | i | i | . | . | . | .
Cc1cc(C)cc(-n2c(C)cc(/C=N/NC(=O)CSc3ncccn3)c2C)c1 | i | 25* | i | i | i | i | -0.885 | 3.0
Cc1ccc(CSc2nc3c(c(N(C)C)n2)CCCC3)cc1 | i | i | i | i | . | . | . | .
COc1ccc(C2=CSC3=NCCN23)cc1[N+](=O)[O-] | i | i | i | i | . | . | . | .
COc1cccc(CNS(=O)(=O)c2cc(CN3C(=O)c4cccnc4C3=O)ccc2OC)c1 | i | i | i | i | . | . | . | .
SMILES | ANO1 activ | ANO1 block | CHT block | CHT PAM | TMEM16A reconf | TMEM16A Ca cntr | YFP-HEK293 quench | ClC-1 inh
CCN1CCN(CC(O)COC(C)C)CC1 (stereo unspecified) | i | 25* | i | i | i | i | -1.23 | -14.0
O=C(Cn1cc(C(=O)C2CC2)c2ccccc21)NCC1CCCO1 (stereo unspecified) | i | i | i | i | . | . | . | .
COCCCNC(=O)/C(C#N)=C/c1c(N2CCN(c3ccc(OC)cc3)CC2)nc2c(C)cccn2c1=O | i | i | i | i | . | . | . | .
CC(C)Cc1nc(N2CCN(C(=O)c3ccco3)CC2)c(C#N)c2c1CCCC2 | i | 25* | i | i | i | i | -1.25 | -10.0
c1csc(-c2noc(COc3ccc4c(c3)CCCC4)n2)c1 | i | i | i | i | i | i | -1.16 | -13.0
Cc1ccc(C)c(NC(=O)c2ccccc2O)c1 | i | 25* | i | i | 36.0%* | i | -1.1 | -2.0
O=C(Nc1nnc(C2CC2)s1)c1ccc(Cl)c(S(=O)(=O)N2CCc3ccccc3C2)c1 | i | 100* | i | i | 26.5%* | i | -1.13 | -3.0
Fc1ccc(-c2cc(C(F)(F)C(F)F)[nH]n2)cc1 | i | 100* | i | i | 54.5%* | i | -1.07 | -7.0
CCOc1cc(N2CCOCC2)c(OCC)cc1NC(=O)COC(=O)c1ccc(Cl)cc1N | i | . | . | . | . | . | . | .
CN(Cc1ccccc1)C(=O)COC(=O)c1cc(S(=O)(=O)N(C)C)ccc1N1CCCC1 | i | i | i | i | . | . | . | .
CCOC(=O)c1c[nH]c(=O)c(Br)c1O | i | i | i | i | . | . | . | .
COc1ccc(-c2csc(NC(=O)C3CCN(C(=O)c4ccc(F)cc4)CC3)n2)cc1OC | i | 100* | i | i | 20.5%* | i | -0.753 | -16.0
CC(C)(C)OC(=O)NCCc1nnc(SCC(=O)Nc2cccc(Cl)c2)o1 | i | i | i | i | . | . | . | .
Cc1c(O)ccc2c(CN3CCOCC3)cc(=O)oc12 | i | i | i | i | . | . | . | .
Cc1ccc(S(=O)(=O)NNC(=O)Nc2ccc(Cl)cc2)cc1 | i | i | i | i | . | . | . | .
CN(Cc1ccccc1)C(=O)COc1cc(=O)n(C)c2ccccc12 | i | i | i | i | i | i | -0.846 | -4.5
CC1CC(C)(C)CC2(C1)NC(=O)N(CC(=O)Nc1ccc(N3CCCCC3)cc1)C2=O (stereo unspecified) | i | i | i | i | . | . | . | .
